# Laboratory results as given in PubChem BioAssay (NCI).
# “And” between values parts separate entries of the source, which are not always exact repeats. Equal values may be shown once. This is part of a sample that, as a whole, favours compounds with a hit. Of some 83,000 tested, about 20% had one in any assay.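 In brief: 96-well plates, 48 h treatment, single concentration, percent growth endpoint.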 A number with no mark means an inactive call. The source made the active and inactive calls. Rule for the calls: active = growth percent below 10; inactive = the rest.
# What was measured:
# Test in all cases: NCI-60 one-dose screen, 48 h (100 = growth as untreated, 0 = no growth, -100 = all killed)
# HCT-15 colon = tested on: HCT-15 colon
# HT29 colon = tested on: HT29 colon
# SNB-75 CNS = tested on: SNB-75 CNS
# SNB-19 CNS = tested on: SNB-19 CNS
# U251 CNS = tested on: U251 CNS
# PC-3 prostate = tested on: PC-3 prostate
# SK-MEL-5 melanoma = tested on: SK-MEL-5 melanoma
# UACC-62 melanoma = tested on: UACC-62 melanoma
# LOX IMVI melanoma = tested on: LOX IMVI melanoma
# SK-MEL-28 melanoma = tested on: SK-MEL-28 melanoma
structure (smiles),measurement,setting,value
ON=C1CCCCCCCC1,growth,HCT-15 colon; 10 µM unless noted,105%
same,growth,HT29 colon; 10 µM unless noted,104% and 110%
same,growth,SNB-75 CNS; 10 µM unless noted,101% and 80.7%
same,growth,SNB-19 CNS; 10 µM unless noted,106% and 104%
same,growth,U251 CNS; 10 µM unless noted,107% and 110%
same,growth,PC-3 prostate; 10 µM unless noted,95.3% and 104%
same,growth,SK-MEL-5 melanoma; 10 µM unless noted,106%
same,growth,UACC-62 melanoma; 10 µM unless noted,103% and 110%
same,growth,LOX IMVI melanoma; 10 µM unless noted,95.4% and 102%
Cn1cc(C2=C(c3cccc4ccccc34)C(=O)NC2=O)c2cc(Br)ccc21,growth,HCT-15 colon; 10 µM unless noted,91.3%
same,growth,HT29 colon; 10 µM unless noted,90.5%
same,growth,SNB-75 CNS; 10 µM unless noted,37.9%
same,growth,SNB-19 CNS; 10 µM unless noted,108%
same,growth,U251 CNS; 10 µM unless noted,91.7%
same,growth,PC-3 prostate; 10 µM unless noted,97.3%
same,growth,SK-MEL-5 melanoma; 10 µM unless noted,93.5%
same,growth,UACC-62 melanoma; 10 µM unless noted,112%
same,growth,LOX IMVI melanoma; 10 µM unless noted,89.8%
CC1(C)C(N)=Nc2cc(OCCCN3Cc4ccc(OCCc5cn(CC(=O)N6CCC(CCN7CCCC7)CC6)nn5)cc4C3)c(OCC3CC3)cc21,growth,HCT-15 colon; 10 µM unless noted,97.2%
same,growth,HT29 colon; 10 µM unless noted,74.2%
same,growth,SNB-75 CNS; 10 µM unless noted,93.8%
same,growth,SNB-19 CNS; 10 µM unless noted,104%
same,growth,U251 CNS; 10 µM unless noted,97.7%
same,growth,PC-3 prostate; 10 µM unless noted,84.5%
same,growth,SK-MEL-5 melanoma; 10 µM unless noted,103%
same,growth,UACC-62 melanoma; 10 µM unless noted,98.6%
same,growth,LOX IMVI melanoma; 10 µM unless noted,100%
CC(=O)OC[C@]12CCC(C)(C)C=C1[C@H]1CC[C@@H]3[C@@]4(C)CCCNC(C)(C)[C@@H]4CC[C@@]3(C)[C@]1(C)CC2,growth,HCT-15 colon; 10 µM unless noted,89.6%
same,growth,HT29 colon; 10 µM unless noted,31.6%
same,growth,SNB-75 CNS; 10 µM unless noted,71.8%
same,growth,SNB-19 CNS; 10 µM unless noted,53.4%
same,growth,U251 CNS; 10 µM unless noted,35.3%
same,growth,PC-3 prostate; 10 µM unless noted,37%
same,growth,SK-MEL-5 melanoma; 10 µM unless noted,9.31% (active)
same,growth,UACC-62 melanoma; 10 µM unless noted,34.4%
same,growth,LOX IMVI melanoma; 10 µM unless noted,72.5%
CC(=O)/C=C/c1ccc(OCc2ccc(C(C)(C)C)cc2)cc1,growth,HCT-15 colon; 10 µM,64.7%
same,growth,HCT-15 colon; 100 µM,22.2%
same,growth,HT29 colon; 10 µM,42.4%
same,growth,HT29 colon; 100 µM,8.01% (active)
same,growth,SNB-75 CNS; 10 µM,94.7%
same,growth,SNB-75 CNS; 100 µM,-11.6% (active)
same,growth,SNB-19 CNS; 10 µM,98.5%
same,growth,SNB-19 CNS; 100 µM,28.5%
same,growth,U251 CNS; 10 µM,88.9%
same,growth,U251 CNS; 100 µM,37.7%
same,growth,PC-3 prostate; 10 µM,79.1%
same,growth,PC-3 prostate; 100 µM,14%
same,growth,SK-MEL-5 melanoma; 10 µM,50.3%
same,growth,SK-MEL-5 melanoma; 100 µM,-6.85% (active)
same,growth,UACC-62 melanoma; 10 µM,74.2%
same,growth,UACC-62 melanoma; 100 µM,-3.4% (active)
same,growth,LOX IMVI melanoma; 10 µM,62.3%
same,growth,LOX IMVI melanoma; 100 µM,32%
same,growth,SK-MEL-28 melanoma; 10 µM,85.5%
same,growth,SK-MEL-28 melanoma; 100 µM,-1.32% (active)
